# Source: PubChem (several laboratories)
# A selection: hits, their analogues and other compounds. The true share with any hit is near 3.2%.
# ERa SRC1 inh: ERα–SRC-1 coactivator interaction inhibitors, primary screen, biochemical, TR-FRET, ERα LBD, estradiol-bound; Estrogen receptor (Homo sapiens), P03372; TR-FRET ER-alpha LBD / SRC-1 peptide; inhibition, % at 25.6 µM; actives 1.7% (n = 86,000); AID 629, 2007; in the data active = inhibition above about 50%;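 also: 0% = receptor plus peptide control and 100% = peptide only without receptor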
# Target sequence (P03372 whole entry, looked up, the tested form may be a part): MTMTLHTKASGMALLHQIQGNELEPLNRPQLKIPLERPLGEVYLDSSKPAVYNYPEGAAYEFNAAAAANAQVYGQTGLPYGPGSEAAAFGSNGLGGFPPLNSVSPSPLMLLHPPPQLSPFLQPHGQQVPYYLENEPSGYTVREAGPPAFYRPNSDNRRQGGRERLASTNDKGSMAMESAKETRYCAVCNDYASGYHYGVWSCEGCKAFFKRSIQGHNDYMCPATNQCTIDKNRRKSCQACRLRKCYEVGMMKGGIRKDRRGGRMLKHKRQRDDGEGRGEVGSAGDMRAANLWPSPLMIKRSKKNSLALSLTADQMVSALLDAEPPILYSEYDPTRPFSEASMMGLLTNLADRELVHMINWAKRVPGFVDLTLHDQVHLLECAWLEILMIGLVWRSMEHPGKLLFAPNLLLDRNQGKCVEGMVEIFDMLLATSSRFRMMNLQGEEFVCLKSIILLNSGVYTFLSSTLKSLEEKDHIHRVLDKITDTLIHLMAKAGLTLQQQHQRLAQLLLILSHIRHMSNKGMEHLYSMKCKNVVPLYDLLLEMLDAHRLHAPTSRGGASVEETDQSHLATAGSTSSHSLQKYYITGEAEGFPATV
# ERb coact inh: inhibitors of ERβ-SRC1 coactivator interaction, primary screen, biochemical, TR-FRET, ERβ LBD, SRC-1 peptide | Estrogen receptor beta (Homo sapiens), Q92731 | TR-FRET ER-beta LBD / SRC1-Cy5 peptide binding; receptor agonist-loaded with 1 µM estradiol | inhibition, % at 25.6 µM | actives 1.3% (n = 86,000) | AID 633, 2007;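 active = compounds whose percent inhibition of the receptor-coactivator binding signal exceeds about 50% in the single-dose screen, limit read from the data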;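 also: 0% = receptor plus peptide wells without compound and 100% = peptide-only wells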
# ERa SRC1 pot: enhancers of ERα–SRC-1 coactivator binding, primary screen, biochemical, TR-FRET, ERα LBD, low estradiol; Estrogen receptor (Homo sapiens), P03372; TR-FRET ERalpha-LBD/SRC-Cy5 coactivator binding, 2 h; 100 = basal binding, no effect; coactivator binding (% of control), % at 25.6 µM; actives 1.3% (n = 86,000); in the data active = activity above about 200%;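 also: binding measured in presence of low estradiol as agonist stimulus; 0% = peptide alone without receptor and 100% = receptor with peptide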
# FAK blocker: FAK kinase inhibitors, primary screen, biochemical. Focal adhesion kinase 1 (Homo sapiens), Q05397. biochemical FAK kinase activity assay. inhibition, %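 (tested at 7 µM)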. actives 0.84% (n = 97,000). AID 727, 2007; in the data active = inhibition above about 19%;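 also: 0% = DMSO and 100% = reference compound high control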
# The depositor's hits bear a star; . = not tested or not shown; [ ] = remark or other dose.
SMILES,ERa SRC1 inh,ERb coact inh,ERa SRC1 pot,FAK blocker
N#Cc1ccccc1Cn1c(=O)n(Cc2ccc(C(=O)NCc3ccco3)cc2)c(=O)c2ccccc21,82*[fluorescence artefact?],48,173,.
COC1(c2ccccc2)NC(=S)NN=C1c1ccccc1 (configuration not stated),-8,-3,100,-3
O=C(COC(=O)c1ccccc1Oc1ccccc1)NCc1ccco1,64*,47,185,.
Clc1ccccc1C1SCC2Nc3ccccc3CN21 (configuration not stated),.,.,.,4
COCCCn1c2nc3ccccc3nc2c2c(=O)n(Cc3ccc(Cl)cc3)cnc21,56*[fluorescence artefact?],38,104,-2
O=C(OCc1cc(=O)n2c(n1)sc1ccccc12)c1ccc2c(=O)n3c(nc2c1)CCC3,79*[fluorescence artefact?],49,29,.
Cc1ccccc1Nc1nc(CSc2nnc(-c3ccoc3C)n2C)cs1,0,7,92,-3
CCCNC(=O)C1CC(=O)N(c2ccc(OCC(=O)Nc3cc(C)cc(C)c3)cc2)C1 (configuration not stated),-6,-3,118,.
CC(C)Cn1c(N)c(C(=O)COC(=O)C2=COCCO2)c(=O)n(C)c1=O,7,9,94,0
O=C(c1cc2nc(-c3ccco3)cc(C(F)(F)F)n2n1)N1CCCc2ccccc21,14,15,101,.
Cc1csc(N/N=C/c2ccc(O)c([N+](=O)[O-])c2)n1,99*[fluorescence artefact?],99*[fluorescence artefact?],4,0
Cc1sc(-c2ccncc2)nc1OC(=O)c1ccc(Cl)cc1,8,10,113,-6
CCOC(=O)c1ccccc1NC(=O)CSc1ccccc1,3,6,116,0
COc1cc(NC(=O)c2cc3c(C)nc4ccccc4c3o2)cc(OC)c1OC,-1,-14,113,-1
O=C(OCn1nnc2ccccc2c1=O)c1ccc2ccccc2n1,-4,-6,99,-2
COc1ccccc1CN(Cc1nc2ccccc2c(=O)[nH]1)S(=O)(=O)c1ccc2ccccc2c1,25,20,280*,4
CNCC(O)Cn1c(C(F)(F)F)nc2ccccc21 (configuration not stated),-20,-15,109,1
CCN(C(=O)CSc1nnc(NC2CCCCC2)s1)C1CCS(=O)(=O)C1 (configuration not stated),.,.,.,2
O=C(CSc1ccccc1Cl)c1ccco1,19,21,86,2
O=C(CSc1nnnn1-c1ccccc1)Nc1ncc2c(n1)CC(c1ccco1)CC2=O (configuration not stated),-2,-7,109,0
COc1cc2oc3ccccc3c2cc1N(CC(=O)N1CCCCC1)S(=O)(=O)c1ccc(C)cc1,.,.,.,0
COc1ccc2[nH]c(=O)c(CN(C3CCCCC3)C(c3nnnn3Cc3ccco3)C(C)C)cc2c1 (configuration not stated),46,28,201*,12
O=C(O)C1CCCCC1C(=O)NCCc1c[nH]c2ccccc12 (configuration not stated),-20,-20,103,1
COc1nc(-c2ccccc2)ccc1-c1noc(-c2ccccc2)n1,18,10,166,-2
O=C1C(=O)c2ccc(-c3ccccc3)cc2-c2ccccc21,24,-2,90,56*
SMILES,ERa SRC1 inh,ERb coact inh,ERa SRC1 pot,FAK blocker
CCn1c(CSc2nnc(-c3cccnc3)n2-c2ccccc2C)nc2cc(C(=O)O)ccc21,1,25,253*,-3
Oc1ccccc1CNn1cnnc1,-1,-5,125,-7
O=C(Nc1ccc(Cl)cc1)c1ccncc1,-4,-8,108,0
CCN1C(=O)c2cccc3c(NC(=O)c4ccc5c(c4)OCCO5)ccc1c23,7,2,255*,.
Nc1nc2n(n1)C(c1ccccc1Cl)CC(c1ccc(F)cc1)N2 (configuration not stated),-6,6,95,-1
N=c1c(C(=O)NCc2ccccc2)cc2c(=O)n3ccccc3nc2n1Cc1ccco1,71*[fluorescence artefact?],47,68,6
CN(C)c1ccc(O)c2c1CC1CC3[C@@H](N(C)C)C(=O)C(C(N)=O)=C(O)[C@]3(O)C(=O)C1=C2O (some centres not stated),98*[fluorescence artefact?],100*[fluorescence artefact?],2,.
CCOC(=O)c1sc2nc(CSc3nc4ccccc4n3CC)[nH]c(=O)c2c1C,54*[fluorescence artefact?],38,75,10
COc1cccc(-c2cc(C(=O)Nc3cc(C)on3)no2)c1,23,30,428*[fluorescence artefact?],5
COc1ccc(/C=C/C(=O)NCc2cn(C)nc2C)cc1COc1ccc(Cl)cc1Br,.,.,.,-1
COCCNC(=O)C(C)OC(=O)c1cc2occc2n1C (configuration not stated),10,26,102,-1
COc1cc(/C=c2\s/c(=C(/C#N)C(=O)N3CCCC3)n(-c3ccccc3)c2=O)ccc1O,59*,19,64,-5
Cc1cc(NC(=O)CSc2nc3sc4c(c3c(=O)n2C)CCCC4)no1,65*[fluorescence artefact?],48,82,4
Cc1ccc(C(C)C)c(OCC(=O)OCc2c(C)noc2C)c1,-5,51*[fluorescence artefact?],134,-7
COc1ccc(-n2nc(C(=O)NCC(=O)NCC3CCCO3)c3ccccc3c2=O)cc1Cl (configuration not stated),.,.,.,-1
CCc1c(C(=O)Nc2cc(C)cc(C)c2)[nH]c(C)c1C(C)=O,2,-12,90,2
COc1ccc(-c2noc(CCC(=O)N3CCN(c4cccc(C(F)(F)F)c4)CC3)n2)cc1,-11,51*,99,4
O=C(COC(=O)CNS(=O)(=O)c1ccccc1)Nc1ccc(Cl)cn1,-1,1,89,1
Cc1ccccc1CS(=O)(=O)c1cnc2ccccc2n1,2,-12,109,3
COc1ccc2[nH]c3nc(SCc4nnc(-c5ccc(C)cc5)o4)nnc3c2c1,81*,64*[fluorescence artefact?],197,17
CCc1ccc(CNC(=O)c2cc3c(C)nc4ccccc4c3o2)cc1,15,60*[fluorescence artefact?],64,0
O=S(=O)(c1cccc(-c2nc3ccccc3s2)c1)N1CCOCC1,-1,68*,100,-1
COc1cccc(-n2nc(-c3ccnn3-c3ccc(F)cc3)c(=O)n(C)c2=O)c1,2,74*,104,-1
Cc1cc2ccccc2n1CCNC(=O)Cc1cccc2ccccc12,0,5,212*,1
Nc1c(C(=O)Nc2ccccc2)sc2nc3c(c(-c4ccco4)c12)CCC3,28,36,78,-2
SMILES,ERa SRC1 inh,ERb coact inh,ERa SRC1 pot,FAK blocker
CN1CCN(c2ccc(Cl)cc2NC(=O)c2nn(-c3ccccc3)c(=O)c3ccccc23)CC1,13,37,242*[fluorescence artefact?],1
Cc1occc1-c1nnc(SCc2cc(=O)n3cc(Br)ccc3n2)n1C,61*,53*,121,-2
Cc1sc(-c2ccncc2)nc1OC(=O)c1cc(Cl)cc(Cl)c1,-6,-4,224*,-2
O=C1CC(c2ccc(S(=O)(=O)NCCOc3ccccc3)cc2)CN1 (configuration not stated),3,57*,124,0
Cc1ccc(-c2nnc3ccc(SCC(=O)N4CCc5ccccc54)nn23)cc1,4,16,238*[fluorescence artefact?],1
N=c1c(C(=O)NCc2ccco2)cc2c(=O)n3ccccc3nc2n1Cc1ccc(Cl)cc1,80*[fluorescence artefact?],58*[fluorescence artefact?],75,3
